The record followed here is PubChem BioAssay (NCI).

About 83,000 compounds went through this panel and 20% of them were active in at least one assay; those are over-represented in the sample as a whole.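 Cell lines were cultured in 96-well plates, exposed to a single compound concentration, and assessed for percent growth 48 hours later.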 Unmarked numbers belong to inactive results. Active and inactive are the calls of the source. Rule for the calls: active = growth percent below 10; inactive = the rest.

The test system of one test is NCI-H522 lung. As to the kind of experiment: NCI-60 one-dose screen, 48 h (100 = growth as untreated, 0 = no growth, -100 = all killed). Conditions: 10 µM unless noted.
Turning to `C=C(C)[C@@H]1CC[C@]2(C(=O)NC3CCCCC3)CC[C@]3(C)[C@H](CC[C@@H]4[C@@]5(C)CCC(=O)C(C)(C)[C@@H]5CC[C@]43C)[C@@H]12`, the growth was 86.9%.
As for `O=[N+]([O-])c1ccc(-c2cc(-c3ccc(Nc4nc(Nc5ccc(Cl)cc5)nc(Nc5ccc(Cl)cc5)n4)cc3)no2)cc1`, the growth was 80.9%.
Still for that read-out and setting: as for `Cc1c2c(c(C)c3c1oc1cc(O)ccc13)C(=O)N(CCN1CCCCC1)C2=O`, the figure is 94.1%.

A further test deals with A549/ATCC NSCLC. Described as above. The following applies: 10 µM unless noted.
As for `COc1cc(Cn2ncc3ccc(NC(=O)c4cc5ccccc5oc4=N)cc32)cc(OC)c1OC`, the growth was 50.7%.
With `N=C1C(c2nc(-c3ccc(Br)cc3)cs2)=C(O)CN1Cc1cccnc1`, the growth was 60.6%.
On to `COc1ccc(/C=C/c2c(C(=O)/C=C/c3cccs3)c(C)nc3ccccc23)cc1`, for which the growth is 92.5%.
In the case of `N#C/C(=C\c1ccc(Br)cc1)n1nnc2cc(F)c(F)cc21`, the growth is 41.5%.
Consider `C[C@@H]1N=C(c2ccc3ccccc3n2)Nc2nc3ccccn3c2C1=O`, for which the growth was 105%.
`CCCCc1ccc(Nc2ccc(Nc3ccc(CCCC)cc3S(=O)(=O)O)c3c2C(=O)c2ccccc2C3=O)c(S(=O)(=O)O)c1`: the growth is 102%.
For the compound `COc1ccc(OC)c2c1[nH]c(=O)c1c3ncccc3cn21`, the growth was 13.5%.
The same measure, in the same setting: in the case of `COc1ccc(NC(=O)CSc2nc(C)c(C(C)=O)n2-c2ccc(Cl)cc2)cc1` it was 97.1%; in that of `COc1cccc(-c2nn(-c3ccccc3)cc2-c2ccnc(NCCNC(=O)Nc3cccc(C(F)(F)F)c3)c2)c1`, 7.06% (active); in that of `O=C(NCCCNc1cc(-c2cn(-c3ccccc3)nc2-c2cccc(O)c2)ccn1)c1ccccc1`, 21%.
On the same count and under the same terms, in the case of `Cc1cc(NCc2cc(Nc3ccnc4cc(Cl)ccc34)ccc2F)nc(N2CCCC2)n1` it was 8.66% (active); in that of `Oc1ccc(CN2CCC(N3CCOCC3)CC2)c2cccnc12`, 14.1%; in that of `CCN(CC)c1nc(SCC(=O)Nc2nc3ccc(C)cc3s2)nc(-c2ccccc2)c1C#N`, 79.4%.
Turning to `Clc1cccc(Cl)c1C(Nc1nc2ccccc2s1)Nc1nc2ccccc2s1`, the growth was 106%.
Take `C[C@H]1[C@H]2[C@H]3CC[C@@H]4[C@@]5(C)C/C(=C/c6cccnc6)C(=O)C(C)(C)[C@@H]5CC[C@@]4(C)[C@]3(C)CC[C@]23CO[C@]1(C)[C@@H](C(=O)/C=C\c1cccnc1)C3`: the growth was -24.6% (active).
As for `O=c1ccn2nc3ccccc3c2[nH]1`, the growth is 116%.
Same read-out and setting: in the case of `COc1ccccc1NC(=O)N/C(N)=N/c1nc2ccccc2s1` it was 25.1%; in that of `COc1c(CCC[P+](c2ccccc2)(c2ccccc2)c2ccccc2)cc2c(c1OC)OCO2`, 40%; in that of `COc1ccc(C(=O)Nn2c(NCC(=O)N3c4ccccc4Sc4ccccc43)nnc2-c2ccc(O)cc2)cc1`, 97.5%.
Turning to `COc1ccc(-c2nc3c(c(=O)n2C(C)=O)C(c2ccc(Cl)cc2)c2sc4c(Cl)cccc4c2O3)cc1` (centres undefined), the growth is -55% (active).
Still for that read-out and setting: as for `Cc1nc2c(c(N3CCCc4ccccc43)n1)CCC2`, the figure is 2.98% (active); as for `CC1=C([Se]CC(OC(=O)CC[Se]c2ccccc2)C(=O)NCCCCCC(=O)OCc2ccccc2)C(=O)c2ccccc2C1=O` (centres undefined), 11.9%.
Consider `Cc1cc(NCCCCNc2ccnc3cc(Cl)ccc23)nc(Nc2ccc(C(=O)N3CCCC3)cc2)n1`, for which the growth is 24%.
On to `Cc1ccc(N(C(=O)CCc2c[nH]c3ccccc23)[C@H](C(=O)Nc2ccc(Cl)cc2)c2cccc([N+](=O)[O-])c2)cc1`, for which the growth was 73.8%.
On the same count and under the same terms, as for `O=c1[nH]c2ccccc2n1C1CCN(CCOc2ccccc2)CC1`, the figure is -22.6% (active); as for `c1ccc2c(c1)nc(CN1CCOCC1)n1cc(N3CCCC3)nc21`, 87.5%; as for `CC/C=C1/C(=O)C=C[C@@H]1C/C=C\CCCC(=O)O`, 87.9%.
With `COC(=O)[C@]12CC[C@@H](C)[C@H](C)[C@@H]1C1=CC[C@@H]3[C@@]4(C)C(C=O)=C[C@@](C)(COS(C)(=O)=O)C4[C@H](O)C[C@@]3(C)[C@]1(C)CC2` (some centres undefined), the growth was -67.1% (active).
Turning to `CCCCCCCCn1ccc2cc(NC(=O)Cn3cc(CN4CCCC4)nn3)ccc21`, the growth was 40.2%.
On the same count and under the same terms, in the case of `CCCCCCCOc1c(OC)cc(C2CC(=O)Nc3c2c(C)nn3-c2nc3ccccc3[nH]2)cc1OC` (centres undefined) it was 1.6% (active); in that of `COc1cc(-c2nc(N3CCN(C)CC3)c3ccccc3n2)cc(OC)c1OC`, 72.5%.
